# Results taken from PubChem BioAssay (NCI).
# Compounds without any hit were thinned out: in the full panel of roughly 79,000, 15% have a hit. The source made the active and inactive calls. Cut-off read from the data, not from the text of the source: active = growth inhibition above about 70%; inactive = the rest.
# Assay: NCI Yeast Anticancer Drug Screen. Data for the rad14 strain (AID 159);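 note: 0% = growth of vehicle-treated control cultures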
# Conditions: S. cerevisiae rad14 strain growth inhibition; at 100.0 µM; active compounds read high
# Outline: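 Yeast cells carrying a defined DNA-repair defect were exposed to compounds, and growth inhibition was calculated relative to vehicle-treated control cultures.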
row,SMILES,growth inhibition
1,COc1ccc2nc3cccc([N+](=O)[O-])c3c(NCCNCCN(C)C)c2c1,4% (inactive)
2,Cc1cccc(/C=N/NC(=S)NC2CCCCC2)n1,26% (inactive)
3,COC(=O)C(=O)c1c(-c2ccc(Cl)c(Cl)c2)[nH]c2[nH]n(-c3ccccc3)c(=O)c2c1=O,61% (inactive)
4,c1ccc([P+](CCN2Cc3ccccc3C2)(c2ccccc2)c2ccccc2)cc1,70% (active)
5,Cc1cc(C)c2[s+]snc2c1,21% (inactive)
6,CC(C)(Br)C(=O)/C=C/c1ccccc1,97% (active)
7,Cc1ccc(S(=O)(=O)NC(=O)C2C(=O)CC3(CCCCC3)CC2=O)cc1,86% (active)
8,NC(=S)N1N=C2c3ccccc3CC[C@H]2[C@@H]1c1ccc(Cl)cc1,82% (active)
9,O=[N+]([O-])/C=C/c1cc2ccc3ccccc3c2[nH]1,91% (active)
10,O=C1C(=C2CCCC2)CCC1CN1CCCCC1 (stereo unspecified),94% (active)
11,OC(CC(O)(C(F)(F)F)C(F)(F)F)c1ccc(C(O)CC(O)(C(F)(F)F)C(F)(F)F)cc1 (stereo unspecified),99% (active)
12,COc1cc2c(cc1OC)[C@@H](Nc1ccc(C#N)cc1)C1COC(=O)[C@@H]1C2c1cc(OC)c(O)c(OC)c1 (stereo partly specified),81% (active)
13,O=c1cccccc1[O-].O=c1cccccc1[O-].O=c1cccccc1[O-].[Eu+3],98% (active)
14,O=C1c2ccccc2C(=O)c2sc(Nc3ccccc3Cl)nc21,98% (active)
15,NC(CCCCCCCCCCCCC(N)C(=O)c1ccccc1)C(=O)c1ccccc1 (stereo unspecified),96% (active)
16,CC1=C(C)C(=O)C2=C(OCCO2)C1=O,71% (active)
17,c1ccc(-c2cc(C3CO3)c3ccccc3n2)cc1 (stereo unspecified),97% (active)
18,S=C1C(=Nc2ccccc2)N(c2ccccc2)/C(=N\c2ccccn2)N1c1ccccc1,95% (active)

row,SMILES,growth inhibition
1,CCC(OC(C)=O)C1CC(C(C)C)CCC1C (stereo unspecified),99% (active)
2,CC(C)=CCc1c2c(c(O)c3c(=O)c(-c4ccc(O)c(O)c4)coc13)C=CC(C)(C)O2,87% (active)
3,O=C(NC(N1CCN(c2cc3c(cc2F)c(=O)c(C(=O)O)cn3C2CC2)CC1)(C(F)(F)F)C(F)(F)F)c1ccccc1,44% (inactive)
4,Fc1cc(F)c(F)c(S)c1F,96% (active)
5,COc1ccc2cc3c4cc5c(cc4cc[n+]3cc2c1OC)OCO5,98% (active)
6,CCCCCCCCNCCCCCCCC,98% (active)
7,Nc1cc(Cl)ccc1Nc1ccccc1,87% (active)
8,O=C(/C(=C/c1ccc(O)cc1)c1ccccc1)c1ccccc1,94% (active)
9,O=Cc1ccccc1C=O,86% (active)
10,C1=CCN([B-](c2ccccc2)[C+]2CCCCC2)C=C1,99% (active)
11,CC/C(=C(\c1ccccc1)c1ccc(OCC[N+](C)(C)C)cc1)c1ccccc1,99% (active)
12,O=S(=O)(c1cccc(C(F)(F)F)c1)N1c2ccccc2-n2cccc2C1c1cccnc1 (stereo unspecified),89% (active)
13,Nc1ccc2c(c1)C(=O)c1c(F)cccc1-2,78% (active)
14,CN(C)/C(=N/C(=S)Nc1ccccc1)SCc1ccccc1,18% (inactive)
15,CCN(CC)C(=S)N/N=C(\C)c1ccccc1O,98% (active)
16,CC(C)OC(=O)NNc1cc(Cl)ccc1Cl,99% (active)
17,CC(C)CCC[C@@H](C)[C@H]1CC[C@H]2[C@@H]3CC[C@H]4C[C@H](N)CC[C@]4(C)[C@H]3CC[C@]12C,-1% (inactive)
18,O=C1c2ccccc2-c2ccc(N=Cc3ccccc3)cc21,45% (inactive)
